According to PubChem BioAssay (NCATS):
Inconclusive results are not listed. Unless noted, calls come from the whole dose curve; as a rule, active = well fitted curve in either direction with a large enough effect (not every such curve was filed as active); inconclusive = small, poorly fitted or top-dose-only effect, or another doubt; inactive = flat fitted curve, though single readings scatter.

Tested on: not listed separately
Test: Stat Signaling Pathway (AID 446);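 note: ME-180 cervical cancer cells given 40 pM IL-6 alongside compound; SIE-controlled beta-lactamase reporter measured as 460/530 nm FRET emission ratio; % is set by controls: 0 for no effect and ±100 for the full control effect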
Conditions: ME-180 (cervical carcinoma) SIE beta-lactamase reporter, IL-6 stimulated, 5 h; at 17.2 µM (top of the series) unless noted
Outline: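 IL-6/STAT signaling read in ME-180 cells via an SIE beta-lactamase reporter. Stimulus was 40 pM IL-6 (its AC50) for 5 hrs, so both activation and inhibition register.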

activity, negative = inhibition, inactive:
CCCCCCCCCCCCCCCC(O)C(N)CO (stereo not drawn) 7.16%, Nc1ccc2oc(-c3cc(Br)ccc3Cl)nc2c1 0.658%, CCC1CCCCN1c1nc(-c2cccc(OC)c2O)nc2ccccc12 (stereo not drawn) -4.92%, O=C(NCc1cccnc1)/C(=N\O)c1ccccc1 0.749%, CCCCCCn1cc(C(=O)O)c(=O)c2ccccc21 8.19%, CC1(C)Cc2c(c(-c3ccco3)[nH]c(=O)c2C#N)CS1 11.6%, Cc1ccc(OCC(=O)N2CCC(N3CCCCCC3)CC2)cc1 17.9%, OCCNc1nc(-c2ccccc2)c2ccccc2n1 -4.38%, CCCCCSc1nc(N2CCOCC2)c2c(c1C#N)CC(C)(C)OC2 9.95%, CC1(C)Cc2c(c(N3CCOCC3)nc3snc(Br)c23)CO1 13.2%, Nc1ccc2c(c1)N1CCN=C1S2 8.4%, N#CC12CCCCC1CC1CCCCC1(C#N)N2Cc1ccccn1 (stereo not drawn) 19.1%, COc1ccc(C=NCCCN2CCOCC2)cc1 -3.86%, COc1cc(OC)cc(C(=O)N2CCC(N3CCCCCC3)CC2)c1 0.747%, CNC(=O)CC(C(=O)O)c1ccc(OC(C)C)cc1 (stereo not drawn) 5.76%, Cc1ccc(S(=O)(=O)c2cc3c(=O)n4ccccc4nc3n(C)c2=N)cc1 26.2%, Cn1c(=O)c2c(nc(NCc3ccco3)n2Cc2ccc(Cl)cc2Cl)n(C)c1=O -17.6%, CCCc1cc(=O)oc2c(CN3CCCC3)c(O)c(Cl)cc12 0.152%, CC1(C)Cc2c(sc3c4nnnn4c4nnnn4c23)CO1 -26.4%, COc1cc([C@@H]2[C@H]3CNCC=C3C(C#N)=C(N)C2(C#N)C#N)ccc1OC(C)C 10.8%, CC(CN1CCN(C)CC1)OC(=O)c1ccc(Cl)cc1Cl (stereo not drawn) -1.03%, Cc1cc(N2C(=O)C(=O)/C(=C(/O)c3ccccc3)C2c2cccc(Br)c2)no1 (stereo not drawn) -23.1%, CCCCCNC(=O)C(C#N)c1nc2ccccc2nc1N1CC(C)OC(C)C1 (stereo not drawn) -11.4%, N#CC1=C(N)N(c2ccccc2)C(c2ccccc2)C1(C#N)C#N (stereo not drawn) -18.6%, O=C(NCc1ccco1)c1cnn2c(C(F)(F)F)cc(-c3ccco3)nc12 10.1%, Cn1c(N2CCOCC2)nc2c1c(=O)n(Cc1ccc(Cl)cc1)c(=O)n2C 23.9%, CC1(C)Cc2c(c(N3CCCCC3)[nH]c(=S)c2C#N)CS1 -3.22%, COc1ccccc1NC(=O)C1=C(C)NC(SCC(=O)c2ccc(C)cc2)=C(C#N)C1c1ccco1 (stereo not drawn) -6.63%, COc1ccc(N2CCN(C3CC(=O)NC3=O)CC2)cc1 (stereo not drawn) 17.5%, CCOC(=O)C(C)Sc1nc(-c2cccs2)ccc1C#N (stereo not drawn) -3.63%, COc1ccc(CCNc2oc(COc3ccccc3)nc2C#N)cc1 -23.3%, Cc1cc(C)n(-c2nnc(C)n2/N=C/c2ccco2)n1 2.31%, CCOC(=O)/C(C#N)=C1\Nc2ccccc2N=C1N(CC(C)C)CC(C)C -4.73%, CCN(CC)c1ccc(C2Nc3cccc4cccc(c34)N2)c(O)c1 -17.7%, COC(=O)CSC1=C(C#N)C(=O)NC2(CCCCC2)S1 3.53%, CC(C)Sc1nnc2n(CCc3ccccc3)c(=O)c3c4c(sc3n12)COC(C)(C)C4 -3.01%, CN(C)CCCOC(=O)c1ccc(Cl)cc1Cl 2.76%, COc1ccc(C2/C(=C(\O)c3ccc4c(c3)OCCO4)C(=O)C(=O)N2CCCN(C)C)cc1 (stereo not drawn) 2.89%, N#CCSc1nc2c(cc1C#N)CCCCCC2 5.36%

Target: Glucocorticoid receptor (Homo sapiens) (UniProt P04150)
Sequence (P04150 whole entry, looked up): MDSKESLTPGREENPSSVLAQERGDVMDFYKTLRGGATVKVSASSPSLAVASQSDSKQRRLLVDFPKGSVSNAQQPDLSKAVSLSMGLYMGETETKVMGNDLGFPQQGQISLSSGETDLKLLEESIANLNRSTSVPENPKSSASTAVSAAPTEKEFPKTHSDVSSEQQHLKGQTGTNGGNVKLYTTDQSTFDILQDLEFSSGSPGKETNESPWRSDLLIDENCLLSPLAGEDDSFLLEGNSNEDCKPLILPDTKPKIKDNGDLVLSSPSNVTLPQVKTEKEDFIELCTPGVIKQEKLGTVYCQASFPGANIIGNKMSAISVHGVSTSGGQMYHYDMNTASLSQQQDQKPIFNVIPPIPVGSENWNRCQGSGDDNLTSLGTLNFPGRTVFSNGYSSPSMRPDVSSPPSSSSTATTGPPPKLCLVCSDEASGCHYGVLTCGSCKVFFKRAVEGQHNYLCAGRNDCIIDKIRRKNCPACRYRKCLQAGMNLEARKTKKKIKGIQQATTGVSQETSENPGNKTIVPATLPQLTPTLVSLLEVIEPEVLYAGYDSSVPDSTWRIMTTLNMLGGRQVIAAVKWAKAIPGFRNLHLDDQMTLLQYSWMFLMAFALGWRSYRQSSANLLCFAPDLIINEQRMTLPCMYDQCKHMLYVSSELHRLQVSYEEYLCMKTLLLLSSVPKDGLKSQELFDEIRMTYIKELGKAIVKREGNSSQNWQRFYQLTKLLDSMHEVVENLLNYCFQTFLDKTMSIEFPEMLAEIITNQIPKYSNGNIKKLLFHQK
Test: GR-GFP Redistribution (AID 450;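 active = compounds whose dose series gives a full or clear partial fitted curve of increased nuclear translocation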; note: potency is the fitted concentration of half-maximal effect)
Conditions: U2OS GR-GFP nuclear translocation, laser cytometry, 2 h; series mostly up to 20.6 µM

Potency, inactive:
CCCCCCCCCCCCCCCC(O)C(N)CO (stereo not drawn) > 20.6 µM, Nc1ccc2oc(-c3cc(Br)ccc3Cl)nc2c1 > 20.6 µM, CCC1CCCCN1c1nc(-c2cccc(OC)c2O)nc2ccccc12 (stereo not drawn) > 20.6 µM, O=C(NCc1cccnc1)/C(=N\O)c1ccccc1 > 20.6 µM, CCCCCCn1cc(C(=O)O)c(=O)c2ccccc21 > 20.6 µM, CC1(C)Cc2c(c(-c3ccco3)[nH]c(=O)c2C#N)CS1 > 20.6 µM, Cc1ccc(OCC(=O)N2CCC(N3CCCCCC3)CC2)cc1 > 20.6 µM, OCCNc1nc(-c2ccccc2)c2ccccc2n1 > 20.6 µM, CCCCCSc1nc(N2CCOCC2)c2c(c1C#N)CC(C)(C)OC2 > 20.6 µM, CC1(C)Cc2c(c(N3CCOCC3)nc3snc(Br)c23)CO1 > 20.6 µM, Nc1ccc2c(c1)N1CCN=C1S2 > 20.6 µM, N#CC12CCCCC1CC1CCCCC1(C#N)N2Cc1ccccn1 (stereo not drawn) > 20.6 µM, COc1ccc(C=NCCCN2CCOCC2)cc1 > 20.6 µM, COc1cc(OC)cc(C(=O)N2CCC(N3CCCCCC3)CC2)c1 > 20.6 µM, CNC(=O)CC(C(=O)O)c1ccc(OC(C)C)cc1 (stereo not drawn) > 20.6 µM, Cc1ccc(S(=O)(=O)c2cc3c(=O)n4ccccc4nc3n(C)c2=N)cc1 > 20.6 µM, Cn1c(=O)c2c(nc(NCc3ccco3)n2Cc2ccc(Cl)cc2Cl)n(C)c1=O > 20.6 µM, CCCc1cc(=O)oc2c(CN3CCCC3)c(O)c(Cl)cc12 > 20.6 µM, CC1(C)Cc2c(sc3c4nnnn4c4nnnn4c23)CO1 > 20.6 µM, COc1cc([C@@H]2[C@H]3CNCC=C3C(C#N)=C(N)C2(C#N)C#N)ccc1OC(C)C > 20.6 µM, CC(CN1CCN(C)CC1)OC(=O)c1ccc(Cl)cc1Cl (stereo not drawn) > 20.6 µM, Cc1cc(N2C(=O)C(=O)/C(=C(/O)c3ccccc3)C2c2cccc(Br)c2)no1 (stereo not drawn) > 20.6 µM, CCCCCNC(=O)C(C#N)c1nc2ccccc2nc1N1CC(C)OC(C)C1 (stereo not drawn) > 20.6 µM, N#CC1=C(N)N(c2ccccc2)C(c2ccccc2)C1(C#N)C#N (stereo not drawn) > 20.6 µM, O=C(NCc1ccco1)c1cnn2c(C(F)(F)F)cc(-c3ccco3)nc12 > 20.6 µM, Cn1c(N2CCOCC2)nc2c1c(=O)n(Cc1ccc(Cl)cc1)c(=O)n2C > 20.6 µM, CC1(C)Cc2c(c(N3CCCCC3)[nH]c(=S)c2C#N)CS1 > 20.6 µM, COc1ccccc1NC(=O)C1=C(C)NC(SCC(=O)c2ccc(C)cc2)=C(C#N)C1c1ccco1 (stereo not drawn) > 20.6 µM, COc1ccc(N2CCN(C3CC(=O)NC3=O)CC2)cc1 (stereo not drawn) > 20.6 µM, CCOC(=O)C(C)Sc1nc(-c2cccs2)ccc1C#N (stereo not drawn) > 20.6 µM, COc1ccc(CCNc2oc(COc3ccccc3)nc2C#N)cc1 > 20.6 µM, Cc1cc(C)n(-c2nnc(C)n2/N=C/c2ccco2)n1 > 20.6 µM, CCOC(=O)/C(C#N)=C1\Nc2ccccc2N=C1N(CC(C)C)CC(C)C > 20.6 µM, CCN(CC)c1ccc(C2Nc3cccc4cccc(c34)N2)c(O)c1 > 20.6 µM, COC(=O)CSC1=C(C#N)C(=O)NC2(CCCCC2)S1 > 20.6 µM, CC(C)Sc1nnc2n(CCc3ccccc3)c(=O)c3c4c(sc3n12)COC(C)(C)C4 > 20.6 µM, CN(C)CCCOC(=O)c1ccc(Cl)cc1Cl > 20.6 µM, COc1ccc(C2/C(=C(\O)c3ccc4c(c3)OCCO4)C(=O)C(=O)N2CCCN(C)C)cc1 (stereo not drawn) > 20.6 µM, N#CCSc1nc2c(cc1C#N)CCCCCC2 > 20.6 µM
